Calls of active or inactive are those of the source.
What was measured:
[1] = E. coli DRC41 culture turbidity changes, primary screen, E. coli filamentation inducer project, strain DRC41, OD650, 48 h (AID 1152);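 note: E. coli MC1000 strain DRC41 lacking acrAB efflux pump and sulA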; conditions: E. coli DRC41 (acrAB sulA), higher = more signal, called active from +8 up or from −8 down
[2] = small-molecule binders of probe aLefty1, primary screen, biochemical, small-molecule microarray, 635/667 nm fluorescence (AID 1153); conditions: higher = more signal;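 note: score merges spot fluorescence with signal-to-noise ratio from the scanned slide images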
[3] = PSAC antagonists in infected red cells, primary screen, cell-based, P. falciparum Indochina, OD700, 1 h (AID 1154); conditions: P. falciparum Indochina infected RBC osmotic lysis, higher = more signal, called active from +8 up or from −8 down
[4] = PSAC antagonists in infected red cells, primary screen, cell-based, P. falciparum Indochina, OD700, 2 h (AID 1155);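 note: lysis reports solute entry through the parasite surface anion channel PSAC; channel blockers reduce lysis of infected cells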; conditions: P. falciparum Indochina infected erythrocytes, osmotic lysis OD700; higher = more signal, called active from +8 up or from −8 down
[5] = osmotic lysis modulators in infected erythrocytes, primary screen, PSAC antagonist project, cell-based, P. falciparum Indochina, OD700, 3 h (AID 1156); conditions: higher = more signal, called active from +8 up or from −8 down
[6] = PSAC antagonists in infected red cells, primary screen, cell-based, P. falciparum Indochina, OD700, 18 h (AID 1157); conditions: P. falciparum Indochina infected erythrocytes, osmotic lysis OD700, 18 h; higher = more signal, called active from +8 up or from −8 down
[7] = modulators of S6 phosphorylation in cells, primary screen, cell-based, A549, cytoblot, luminescence, serum-stimulated (AID 1158); conditions: A549 phospho-S6 cytoblot, 5 h, higher = more signal;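 note: serum-stimulated A549 lung adenocarcinoma cells; signal is phosphorylated S6 detected by cytoblot immunostaining with HRP secondary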
[8] = target: NADPH oxidase 2 (Homo sapiens) (UniProt P04839); test: NOX2-dependent H2O2 signal modulators, primary screen, NOX inhibitor project, cell-based, HEK293-NOX2, PMA-stimulated, Amplex Red fluorescence (AID 1159); conditions: 45 min, higher = more signal, called active from +8 up or from −8 down; note: test concentration not given here
Sequence of NADPH oxidase 2 (Homo sapiens) (P04839 whole entry, looked up): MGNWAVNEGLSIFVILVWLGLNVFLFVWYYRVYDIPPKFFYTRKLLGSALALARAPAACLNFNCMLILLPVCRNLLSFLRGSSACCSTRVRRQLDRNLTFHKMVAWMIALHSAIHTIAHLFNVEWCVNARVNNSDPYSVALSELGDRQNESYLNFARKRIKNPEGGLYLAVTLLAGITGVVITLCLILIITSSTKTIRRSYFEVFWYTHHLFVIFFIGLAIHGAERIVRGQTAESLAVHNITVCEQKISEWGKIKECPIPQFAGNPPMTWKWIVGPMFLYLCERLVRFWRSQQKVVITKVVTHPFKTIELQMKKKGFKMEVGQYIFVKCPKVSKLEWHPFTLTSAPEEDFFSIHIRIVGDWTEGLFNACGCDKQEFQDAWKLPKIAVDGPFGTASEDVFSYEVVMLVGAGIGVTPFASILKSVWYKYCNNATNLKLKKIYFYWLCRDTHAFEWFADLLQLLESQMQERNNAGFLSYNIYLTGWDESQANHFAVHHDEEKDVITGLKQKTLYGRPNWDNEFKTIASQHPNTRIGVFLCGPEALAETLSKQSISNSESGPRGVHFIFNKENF

[9] = target: NADPH oxidase 4 (Homo sapiens) (UniProt Q9NPH5); test: NOX4-dependent H2O2 signal modulators, primary screen, NOX inhibitor project, cell-based, HEK293-NOX4, tetracycline-induced, Amplex Red fluorescence (AID 1160); conditions: 45 min, higher = more signal, called active from +8 up or from −8 down
Sequence of NADPH oxidase 4 (Homo sapiens) (Q9NPH5 whole entry, looked up): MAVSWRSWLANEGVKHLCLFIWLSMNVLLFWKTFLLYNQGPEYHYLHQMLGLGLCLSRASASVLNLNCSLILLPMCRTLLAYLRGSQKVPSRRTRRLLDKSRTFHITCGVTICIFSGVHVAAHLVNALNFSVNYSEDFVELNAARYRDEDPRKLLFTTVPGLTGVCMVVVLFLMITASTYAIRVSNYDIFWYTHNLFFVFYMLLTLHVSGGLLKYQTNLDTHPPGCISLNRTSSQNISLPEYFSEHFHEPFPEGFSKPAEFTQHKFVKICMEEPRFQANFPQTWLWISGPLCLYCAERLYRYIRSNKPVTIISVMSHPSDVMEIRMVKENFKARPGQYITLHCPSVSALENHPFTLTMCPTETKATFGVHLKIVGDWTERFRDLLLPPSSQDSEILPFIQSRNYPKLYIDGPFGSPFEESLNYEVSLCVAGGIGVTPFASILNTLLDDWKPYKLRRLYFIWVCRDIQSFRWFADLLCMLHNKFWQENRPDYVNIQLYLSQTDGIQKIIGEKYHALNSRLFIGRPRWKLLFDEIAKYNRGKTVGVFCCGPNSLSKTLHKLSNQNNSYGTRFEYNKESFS

[10] = target: NADPH oxidase 5 (Homo sapiens) (UniProt Q96PH1); test: NOX5-dependent H2O2 signal modulators, primary screen, NOX inhibitor project, cell-based, HEK293-NOX5, Amplex Red fluorescence (AID 1161); conditions: HEK293-NOX5, ionomycin, 45 min, higher = more signal
Sequence of NADPH oxidase 5 (Homo sapiens) (Q96PH1 whole entry, looked up): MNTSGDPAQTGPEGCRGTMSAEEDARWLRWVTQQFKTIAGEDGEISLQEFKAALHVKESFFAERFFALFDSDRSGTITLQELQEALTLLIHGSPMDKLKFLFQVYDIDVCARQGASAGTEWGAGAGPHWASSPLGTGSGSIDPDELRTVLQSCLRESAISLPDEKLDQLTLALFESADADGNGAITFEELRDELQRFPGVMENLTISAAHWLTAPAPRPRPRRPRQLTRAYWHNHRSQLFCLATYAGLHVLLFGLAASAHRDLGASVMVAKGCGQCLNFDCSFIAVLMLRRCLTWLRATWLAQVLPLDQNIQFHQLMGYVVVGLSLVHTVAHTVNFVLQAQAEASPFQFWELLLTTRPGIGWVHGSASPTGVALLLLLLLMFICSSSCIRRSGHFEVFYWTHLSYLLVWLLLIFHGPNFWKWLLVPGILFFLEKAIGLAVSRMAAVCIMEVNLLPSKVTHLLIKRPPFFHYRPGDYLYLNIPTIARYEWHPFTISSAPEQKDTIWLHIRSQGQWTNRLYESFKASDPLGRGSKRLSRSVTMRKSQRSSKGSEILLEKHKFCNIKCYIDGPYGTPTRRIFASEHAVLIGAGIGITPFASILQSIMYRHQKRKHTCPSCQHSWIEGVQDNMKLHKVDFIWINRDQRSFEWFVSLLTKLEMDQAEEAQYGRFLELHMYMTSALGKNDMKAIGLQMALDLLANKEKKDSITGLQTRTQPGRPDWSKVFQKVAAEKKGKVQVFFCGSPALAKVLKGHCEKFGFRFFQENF

[11] = A549 cell viability effects, profiling panel, calcein-AM fluorescence, 48 h, basal (AID 1162); conditions: higher = more signal; note: test concentration not given here
[12] = adipocyte viability effects, profiling panel, cell-based, 3T3-L1 adipocytes, calcein-AM fluorescence, 48 h, basal (AID 1163); conditions: 3T3-L1 adipocytes viability, higher = more signal; note: test concentration not given here
[13] = HepG2 cell viability effects, profiling panel, calcein-AM fluorescence, 48 h, basal (AID 1164); conditions: higher = more signal; note: test concentration not given here
[14] = MM1S cell viability effects, profiling panel, calcein-AM fluorescence, 48 h, basal (AID 1165); conditions: higher = more signal;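 note: viability of MM1S multiple myeloma cells under basal unstimulated conditions; test concentration not given here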
[15] = basal RPMI8226 viability, no added stimulus, profiling panel, cell-based, calcein-AM fluorescence, 48 h, PK04 Diversity Set (AID 1166); conditions: RPMI8226 myeloma viability, higher = more signal;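 note: cells grown under basal conditions without added stimulus; test concentration not given here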
[16] = basal HepG2 mitochondrial membrane potential changes, profiling panel, cell-based, JC-1 fluorescence, 24 h, 100 nL compound (AID 1167); conditions: higher = more signal; note: test concentration not given here
[17] = basal 3T3-L1 adipocyte mitochondrial potential changes, profiling panel, cell-based, JC-1 fluorescence, 3T3-L1 adipocytes, 24 h, 100 nL compound (AID 1168); conditions: JC-1 mitochondrial fluorescence, higher = more signal, called active from +8 up or from −8 down; note: test concentration not given here
[18] = basal RPMI8226 mitochondrial membrane potential changes, profiling panel, cell-based, JC-1 fluorescence, 24 h, 100 nL compound (AID 1169); conditions: RPMI8226 myeloma, JC-1 mitochondrial potential fluorescence, higher = more signal; note: test concentration not given here
[19] = basal MM1S mitochondrial membrane potential changes, profiling panel, cell-based, JC-1 fluorescence, 24 h, 100 nL compound (AID 1170); conditions: higher = more signal; note: test concentration not given here
[20] = A549 lung cancer cell viability effects, profiling panel, resazurin fluorescence, 24 h, PK04 Diversity Set (AID 1171); conditions: higher = more signal, called active from +8 up or from −8 down; note: test concentration not given here

Compound | z-score [1] | composite z-score [2] | z-score [3] | z-score [4] | z-score [5] | z-score [6] | z-score [7] | z-score [8] | z-score [9] | z-score [10] | z-score [11] | z-score [12] | z-score [13] | z-score [14] | z-score [15] | z-score [16] | z-score [17] | z-score [18] | z-score [19] | z-score [20]
COc1ccc(C(O)C2C=CC3C(=O)NC(=O)C3N2Nc2ccccn2)cc1OCc1ccccc1 (stereo not given) | -0.325 (inactive) | -0.106 | 1.68 (inactive) | 0.396 (inactive) | 0.479 (inactive) | 1.04 (inactive) | -0.432 | -1.49 (inactive) | -3.05 (inactive) | -2.03 | -1.11 | 0.119 | 0.222 | -0.042 | -1.22 | -1 | -0.479 (inactive) | -0.879 | 0.607 | -0.404 (inactive)
C=C[C@@H](COC(C)=O)N(Cc1ccc([N+](=O)[O-])cc1)S(=O)(=O)c1ccc(Br)cc1 | 2 (inactive) | 0.0012 | 7.66 (inactive) | 0.824 (inactive) | 2.31 (inactive) | 0.79 (inactive) | 0.354 | 0.495 (inactive) | 0.851 (inactive) | -0.559 | 1.97 | -0.306 | 0.452 | 1.3 | 0.647 | 0.64 | 0.0569 (inactive) | 0.667 | 0.198 | 2.05 (inactive)
NCCCCCNC(=O)[C@H]1C[C@H]2C(=O)NCC(=O)N2[C@H]1c1cccc(OCCO)c1 | 1.5 (inactive) | -0.505 | 2.03 (inactive) | 0.508 (inactive) | 2.65 (inactive) | 0.0799 (inactive) | 0.753 | 0.972 (inactive) | 1.02 (inactive) | 1.39 | 1.5 | 0.118 | 0.79 | 0.892 | 0.857 | 0.538 | 1.18 (inactive) | -0.164 | -0.158 | 0.547 (inactive)
